Experimental findings from PubChem BioAssay (EPA / NIEHS) are described below.

The source made the active and inactive calls. The calls were made as follows: active = hit-call score of the fitted dose curve at least 0.9, where 1 is the maximum; inactive = score below 0.9.

Experiment [1] can be described thus: ATG_CRE_CIS: Attagene CIS-FACTORIAL HepG2 Assay for human cAMP Responsive Element (CRE) binding protein 3 (AID 2282926). The conditions noted are these: HepG2 CRE cis-reporter, Attagene multiplexed mRNA; actives raise or lower the signal. Put shortly: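 Endogenous CRE-binding activity in HepG2 is reported through a cis-regulated transfected reporter. Following a day of exposure, mRNA levels are determined by reverse transcription PCR and fluorescent fragment analysis; fits run in both directions versus DMSO.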

In experiment [2] the target is CCAAT/enhancer-binding protein beta (Homo sapiens) (UniProt P17676). In words: ATG_C_EBP_CIS: Attagene CIS-FACTORIAL HepG2 Assay for human CCAAT/Enhancer Binding Protein (C/EBP) beta (AID 2282927). Particulars: HepG2 Attagene cis-factorial transcription factor reporter; actives raise or lower the signal. Put shortly:
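HepG2, transient MRTU transfection, 24 h treatment. RT-PCR plus CE fluorescence; DMSO negative control, bidirectional fit.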

Experiment [3] in a line: ATG_CMV_CIS: Attagene CIS-FACTORIAL HepG2 Assay for human CMV (Internal Marker) (AID 2282928).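 Also: endpoint acts as a background internal control marker rather than a target.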 Particulars: HepG2 CMV promoter reporter, transcription factor profiling; actives raise or lower the signal. Put shortly: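 Cell system: HepG2, transiently transfected multiple reporter units under cis promoters. Exposure: 24 h. Detection: RT-PCR, FAM labeling, HpaI digestion, capillary electrophoresis. Analysis: bidirectional, DMSO baseline.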

Experiment [4] can be described thus: ATG_DR4_LXR_CIS: Attagene CIS-FACTORIAL HepG2 Assay for human Liver X Receptor (LXR), DR4 submotif (AID 2282929). Particulars: HepG2 Attagene DR4 cis-reporter, mRNA transcription; actives raise or lower the signal. Put shortly:
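Fluorescence intensity of labelled reporter cDNA fragments, separated by capillary electrophoresis, gives the signal. HepG2 cells bearing cis-regulated reporter constructs were treated 24 h; activity fitted bidirectionally relative to DMSO negative control.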

Experiment [5] can be described thus: ATG_AP_1_CIS: Attagene CIS-FACTORIAL HepG2 Assay for human Activator Protein 1 (AP-1) (AID 2282931). The conditions noted are these: HepG2 Attagene cis-factorial AP-1 reporter mRNA; actives raise or lower the signal. Put shortly: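 Multiplexed HepG2 reporter assay, 24 h dosing. mRNA induction detected by RT-PCR plus capillary electrophoresis. Activity fitted in both directions against DMSO.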

Experiment [6] is described as follows: ATG_AP_2_CIS: Attagene CIS-FACTORIAL HepG2 Assay for human Activator Protein 2 (AP-2) (AID 2282932). Particulars: HepG2 AP-2 cis-reporter, Attagene transcription factor profiling; actives raise or lower the signal. Put shortly:
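HepG2 cells transiently transfected with cis-element reporter units and exposed for 24 h. Reporter mRNA measured by RT-PCR, FAM labelling, HpaI digestion and capillary electrophoresis. Changes in either direction fitted relative to DMSO.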

Experiment [7] can be described thus: ATG_BRE_CIS: Attagene CIS-FACTORIAL HepG2 Assay for human Bone Morphogenetic Protein (BMP) Response Element (BRE) (AID 2282933). The conditions noted are these: HepG2 BMP response element reporter, Attagene transcription factor profiling; actives raise or lower the signal. Put shortly: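 Transient MRTU transfection of human HepG2 liver cells; 24 h compound treatment; total RNA isolated, reverse-transcribed, PCR-amplified, 6-FAM labelled, HpaI-cut, capillary electrophoresis. DMSO = negative control/baseline, bidirectional fit.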

Experiment [8] addresses Transcription factor E2F1 (Homo sapiens) (UniProt Q01094). In words: ATG_E2F_CIS: Attagene CIS-FACTORIAL HepG2 Assay for human E2F Transcription Factor 1 (AID 2282935). Particulars: HepG2 Attagene cis-reporter, E2F reporter RNA transcripts; actives raise or lower the signal. Put shortly: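 Endogenous E2F1 activity read through cis-promoter reporter units transfected into HepG2. After 24 h compound treatment, reporter mRNA measured by RT-PCR, HpaI digestion and capillary electrophoresis. Bidirectional fit versus DMSO.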

Experiment [9] is described as follows: ATG_E_Box_CIS: Attagene CIS-FACTORIAL HepG2 Assay for human Enhancer Box (E-box) (AID 2282936). The conditions noted are these: HepG2 E-box cis-reporter transcription, actives raise or lower the signal. Put shortly: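 HepG2 cells transiently transfected with multiplexed cis-element reporter units, dosed 24 h; reporter mRNA quantified by RT-PCR, 6-FAM labelling, HpaI digestion and capillary electrophoresis. E-box (USF1) signal fitted bidirectionally vs DMSO.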

Experiment [10] is described as follows: ATG_M_61_CIS: Attagene CIS-FACTORIAL HepG2 Assay for M61 Transcription Factor (Internal Marker) (AID 2282937). Particulars: HepG2 Attagene CIS-FACTORIAL M61 internal marker reporter; actives raise or lower the signal. Put shortly:
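Endogenous transcription factor activity in HepG2 is read through transiently transfected cis-element reporter units. After 24 h dosing, RNA undergoes reverse transcription, PCR and primer extension with 6-FAM before capillary electrophoresis; DMSO-referenced bidirectional fit.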

Experiment [11] in a line: ATG_EGR_CIS: Attagene CIS-FACTORIAL HepG2 Assay for human Early Growth Response 1 (EGR1) (AID 2282938). The conditions noted are these: HepG2 Attagene CIS-FACTORIAL EGR reporter mRNA; actives raise or lower the signal. Put shortly:
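Activity is taken as induction or loss of reporter mRNA versus DMSO, fitted bidirectionally. Transcripts from cis-regulated reporter units in transiently transfected HepG2 were measured after 24 h by RT-PCR with capillary electrophoresis.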

A short description of experiment [12]: ATG_M_19_CIS: Attagene CIS-FACTORIAL HepG2 Assay for M19 Transcription Factor (Internal Marker) (AID 2282939). The conditions noted are these: HepG2 Attagene CIS-FACTORIAL M19 internal marker reporter; actives raise or lower the signal. Put shortly: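 Transfect HepG2 with MRTU reporter library → dose chemical, 24 h → isolate total RNA, reverse-transcribe with oligo(dT) → PCR, 6-FAM label, HpaI cut (2 h, 37 C) → capillary electrophoresis. Bidirectional fit vs DMSO.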

The nature of experiment [13]: ATG_ERE_CIS: Attagene CIS-FACTORIAL HepG2 Assay for Estrogen Response Element (ERE) (AID 2282940). The conditions noted are these: HepG2 ERE cis-reporter, Attagene RNA transcript; actives raise or lower the signal. Put shortly: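 Transient MRTU transfection of human HepG2; cis-element promoters; 24 h dosing; total RNA → RT (oligo dT) → PCR → 6-FAM primer extension → HpaI digest → CE fluorescence. Bidirectional fit, DMSO baseline.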

Experiment [14] in a line: ATG_Ets_CIS: Attagene CIS-FACTORIAL HepG2 Assay for human Erythroblast Transformation Specific (ETS) (AID 2282941). The conditions noted are these: HepG2 ETS cis-reporter transcription, actives raise or lower the signal. Put shortly: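 After transient cis-reporter transfection, HepG2 cells receive test chemical for 24 h. Reporter mRNA levels, measured by RT-PCR and capillary electrophoresis fluorescence, are analysed bidirectionally relative to the DMSO baseline.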

The target in experiment [15] is Hepatocyte nuclear factor 3-beta (Homo sapiens) (UniProt Q9Y261). Description: ATG_FoxA2_CIS: Attagene CIS-FACTORIAL HepG2 Assay for human Forkhead box A2 (FOXA2) (AID 2282942). The conditions noted are these: HepG2 cis-reporter transcription factor activity, 24 h; actives raise or lower the signal. Put shortly:
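Reporter transcript induction is measured by fluorescence after capillary electrophoresis of RT-PCR products from HepG2 cells exposed 24 h. Cis-regulated reporter units report endogenous factor activity; curves fitted both directions against DMSO.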

The nature of experiment [16]: ATG_FoxO_CIS: Attagene CIS-FACTORIAL HepG2 Assay for human Forkhead box O (FoxO) (AID 2282943). The conditions noted are these: HepG2 Attagene cis-reporter, FoxO element, mRNA; actives raise or lower the signal. Put shortly:
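Transfected HepG2 reporter cells exposed to test chemical for 24 h; reporter RNA measured by reverse transcription, PCR and fluorescent capillary electrophoresis; curves fitted for increases and decreases against DMSO.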

Experiment [17] in a line: ATG_GATA_CIS: Attagene CIS-FACTORIAL HepG2 Assay for human GATA Binding Protein (AID 2282944). The conditions noted are these: HepG2 GATA cis-element reporter, Attagene multiplex mRNA; actives raise or lower the signal. Put shortly: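 Transient MRTU transfection, HepG2, 24 h compound exposure. Total RNA → oligo(dT) RT → PCR → 6-FAM primer extension → HpaI cut → CE. Bidirectional fit vs DMSO.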

The nature of experiment [18]: ATG_GLI_CIS: Attagene CIS-FACTORIAL HepG2 Assay for human Zinc Finger Protein GLI1 (AID 2282945). The conditions noted are these: HepG2, Attagene cis-factorial reporter mRNA, GLI element; actives raise or lower the signal. Put shortly: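 Transiently transfected HepG2 cells report endogenous transcription factor activity via cis-element-driven reporter units. After 24 h compound exposure, reporter mRNA was measured by RT-PCR with capillary electrophoresis; bidirectional fitting against DMSO baseline.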

Experiment [19] deals with Aryl hydrocarbon receptor (Homo sapiens) (UniProt P35869). Description: ATG_Ahr_CIS: Attagene CIS-FACTORIAL HepG2 Assay for human Aryl Hydrocarbon Receptor (Ahr) (AID 2282930). The conditions noted are these: HepG2 AhR cis-factorial reporter transcription; actives raise or lower the signal. Put shortly: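 Endogenous factor activity is tracked through cis-promoter reporter units transfected into HepG2 cells. Transcript levels at 24 h are read by fluorescent RT-PCR and capillary electrophoresis, with activity in either direction scored relative to DMSO.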

Experiment [20] addresses Retinoic acid receptor alpha (Homo sapiens) (UniProt P10276). In words: ATG_DR5_RAR_CIS: Attagene CIS-FACTORIAL HepG2 Assay for human Retinoic Acid Receptor Alpha (RARE), DR5 submotif (AID 2282934). The conditions noted are these: HepG2 Attagene cis-factorial RARE DR5 reporter, mRNA; actives raise or lower the signal. Put shortly:
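After 24 h of chemical exposure, transiently transfected HepG2 cells were lysed for total RNA; the DR5-regulated reporter transcript was quantified via RT-PCR and capillary electrophoresis, with activity fitted bidirectionally against DMSO.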

Hepatocyte nuclear factor 3-beta (Homo sapiens), sequence (Q9Y261 whole entry, looked up): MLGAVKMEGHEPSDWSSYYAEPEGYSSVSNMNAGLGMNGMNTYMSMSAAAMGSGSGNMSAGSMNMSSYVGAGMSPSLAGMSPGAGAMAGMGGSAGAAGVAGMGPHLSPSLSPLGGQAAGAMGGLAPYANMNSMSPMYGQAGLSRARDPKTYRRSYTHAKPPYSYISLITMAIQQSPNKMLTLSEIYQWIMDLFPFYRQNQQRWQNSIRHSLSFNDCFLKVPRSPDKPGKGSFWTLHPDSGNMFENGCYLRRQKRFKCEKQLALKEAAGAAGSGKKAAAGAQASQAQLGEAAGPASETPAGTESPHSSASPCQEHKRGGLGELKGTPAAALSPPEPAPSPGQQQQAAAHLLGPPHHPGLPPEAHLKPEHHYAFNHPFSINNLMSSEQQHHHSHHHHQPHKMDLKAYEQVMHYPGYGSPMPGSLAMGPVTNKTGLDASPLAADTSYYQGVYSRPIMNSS
Transcription factor E2F1 (Homo sapiens), sequence (Q01094 whole entry, looked up): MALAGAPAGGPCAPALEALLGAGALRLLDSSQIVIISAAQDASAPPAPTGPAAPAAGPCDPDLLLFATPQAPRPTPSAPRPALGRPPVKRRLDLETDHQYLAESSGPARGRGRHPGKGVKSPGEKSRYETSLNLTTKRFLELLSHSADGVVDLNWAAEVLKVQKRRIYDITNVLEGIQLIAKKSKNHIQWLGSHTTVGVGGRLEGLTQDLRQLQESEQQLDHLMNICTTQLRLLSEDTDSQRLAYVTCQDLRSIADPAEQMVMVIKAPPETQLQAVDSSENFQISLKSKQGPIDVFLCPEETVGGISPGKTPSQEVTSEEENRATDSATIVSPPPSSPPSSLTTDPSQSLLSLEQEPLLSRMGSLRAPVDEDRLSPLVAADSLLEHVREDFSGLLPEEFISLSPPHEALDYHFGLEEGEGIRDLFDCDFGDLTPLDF
CCAAT/enhancer-binding protein beta (Homo sapiens), sequence (P17676 whole entry, looked up): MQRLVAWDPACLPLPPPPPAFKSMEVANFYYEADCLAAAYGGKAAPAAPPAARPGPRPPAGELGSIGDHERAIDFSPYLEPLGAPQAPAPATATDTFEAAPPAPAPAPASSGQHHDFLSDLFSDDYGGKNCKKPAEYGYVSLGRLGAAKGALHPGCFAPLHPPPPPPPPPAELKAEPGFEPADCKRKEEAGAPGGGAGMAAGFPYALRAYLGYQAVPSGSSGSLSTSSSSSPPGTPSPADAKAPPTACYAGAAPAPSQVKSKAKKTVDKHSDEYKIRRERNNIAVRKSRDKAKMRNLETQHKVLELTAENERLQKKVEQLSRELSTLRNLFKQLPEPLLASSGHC
Retinoic acid receptor alpha (Homo sapiens), sequence (P10276 whole entry, looked up): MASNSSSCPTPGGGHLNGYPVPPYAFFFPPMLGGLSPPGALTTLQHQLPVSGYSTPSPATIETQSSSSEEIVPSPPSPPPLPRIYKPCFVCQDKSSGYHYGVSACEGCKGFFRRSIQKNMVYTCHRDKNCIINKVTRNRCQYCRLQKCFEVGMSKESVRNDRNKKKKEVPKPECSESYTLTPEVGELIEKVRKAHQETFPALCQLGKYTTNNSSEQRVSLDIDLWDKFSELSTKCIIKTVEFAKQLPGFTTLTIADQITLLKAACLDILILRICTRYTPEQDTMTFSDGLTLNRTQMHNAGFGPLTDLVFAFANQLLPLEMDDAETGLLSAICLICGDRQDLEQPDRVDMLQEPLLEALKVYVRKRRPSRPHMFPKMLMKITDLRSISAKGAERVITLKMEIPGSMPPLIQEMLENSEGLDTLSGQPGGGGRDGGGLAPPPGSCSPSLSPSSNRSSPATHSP
Aryl hydrocarbon receptor (Homo sapiens), sequence (P35869 whole entry, looked up): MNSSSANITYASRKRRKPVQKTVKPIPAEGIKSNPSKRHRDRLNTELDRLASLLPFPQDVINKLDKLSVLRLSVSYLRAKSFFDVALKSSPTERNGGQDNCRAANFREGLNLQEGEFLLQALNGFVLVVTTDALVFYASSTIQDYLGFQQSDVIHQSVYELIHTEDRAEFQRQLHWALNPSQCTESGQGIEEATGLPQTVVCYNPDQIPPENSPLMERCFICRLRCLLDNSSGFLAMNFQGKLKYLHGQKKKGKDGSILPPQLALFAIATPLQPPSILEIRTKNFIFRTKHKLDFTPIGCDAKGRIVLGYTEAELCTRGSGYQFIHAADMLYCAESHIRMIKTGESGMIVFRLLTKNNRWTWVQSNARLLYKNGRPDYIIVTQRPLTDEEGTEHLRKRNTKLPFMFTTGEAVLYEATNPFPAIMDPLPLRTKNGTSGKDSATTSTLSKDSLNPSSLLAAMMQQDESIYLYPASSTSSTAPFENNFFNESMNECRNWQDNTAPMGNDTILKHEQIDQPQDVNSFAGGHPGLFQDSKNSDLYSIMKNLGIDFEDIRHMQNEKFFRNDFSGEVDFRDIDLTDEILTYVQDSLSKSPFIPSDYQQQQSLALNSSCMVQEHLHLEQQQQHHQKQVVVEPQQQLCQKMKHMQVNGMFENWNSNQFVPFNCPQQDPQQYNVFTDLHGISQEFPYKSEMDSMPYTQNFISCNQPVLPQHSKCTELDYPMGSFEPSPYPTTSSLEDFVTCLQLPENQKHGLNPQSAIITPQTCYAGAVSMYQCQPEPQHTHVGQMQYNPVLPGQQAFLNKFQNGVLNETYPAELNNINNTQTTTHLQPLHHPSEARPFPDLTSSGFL

Regarding `O=C(O)c1cn(C2CC2)c2cc(N3CCNCC3)c(F)cc2c1=O`, the result in [1], in experiment [2], in experiment [3], in experiment [4], in experiment [5] and in experiment [6] was inactive. Also, the result in experiment [7], in [8], in experiment [9], in experiment [10], in experiment [11] and in experiment [12] was inactive. The outcome in [13], in experiment [14], in [15], in experiment [16], in experiment [17] and in [18] was inactive.
For the compound `CCc1ccc(C=O)cc1`, the compound was classed as inactive in [1], in [2], in [3], in [4], in experiment [19] and in experiment [6]. Moreover, the call in [7], in [8], in experiment [9], in experiment [10], in [11] and in experiment [12] was inactive. The outcome in experiment [14], in experiment [15], in experiment [16], in experiment [17] and in [18] was inactive.
For `CNC(=O)Oc1ccc2c(c1)[C@]1(C)CCN(C)[C@@H]1N2C`, the result in experiment [1], in experiment [2], in experiment [3], in experiment [4], in experiment [5] and in experiment [6] was inactive. Besides, the call in experiment [7], in experiment [9], in [10], in experiment [11], in experiment [12] and in experiment [13] was inactive. For the same compound, the compound was classed as inactive in [16], in [17] and in experiment [18].
Turning to `O=C(Oc1ccccc1)c1ccc(O)cc1`, the call in [1], in [2], in experiment [3], in [4], in experiment [5] and in experiment [6] was inactive. Also, the compound was classed as inactive in [7], in experiment [20], in experiment [8], in [9], in experiment [10] and in [11]. The outcome in experiment [12], in [15], in [16], in experiment [17] and in experiment [18] was inactive.
In the case of `O=C1CCCCCCCCCCOCCCCO1`, the outcome in [1], in experiment [2], in experiment [3], in experiment [5], in experiment [6] and in experiment [20] was inactive. In addition, the result in experiment [8], in experiment [9], in experiment [11], in experiment [14], in experiment [15] and in experiment [16] was inactive. For the same compound, the compound was called inactive in experiment [17]. In addition, the results for the AC50 in experiment [4] and in [7] were 74.1 µM (active) and 100 µM (active), respectively.
With `Cc1c(N(C)C)c(=O)n(-c2ccccc2)n1C`, the result in experiment [1], in [2], in [3], in experiment [4], in [5] and in experiment [6] was inactive. For the same compound, the result in experiment [7], in experiment [8], in [9], in experiment [10], in [11] and in experiment [12] was inactive. Also, the outcome in [13], in experiment [14], in [15], in experiment [16], in experiment [17] and in [18] was inactive.
With `CCCCCCCCCCCCCOS(=O)(=O)O`, the outcome in experiment [1], in [2], in experiment [3], in experiment [4], in experiment [5] and in experiment [6] was inactive. The result in experiment [7], in experiment [8], in experiment [9], in experiment [10], in experiment [11] and in [12] was inactive. The result in experiment [14], in experiment [15], in experiment [16], in experiment [17] and in experiment [18] was inactive.

As usually defined, the AC50 is the concentration giving half of the maximal activity seen.
